Source: PubChem BioAssay (Tox21)
Records with an inconclusive call do not appear. Entries that show only a call come without a potency. The source holds several records for some structures; these can differ, active in one and inactive in another. Calls of active or inactive are those of the source. Unless noted, calls follow the shape of the full dose curve.

What was measured:
[1] = Nuclear factor erythroid 2-related factor 2/antioxidant responsive element (Nrf2/ARE) small molecule agonists: qHTS cell viability counter screen in human keratinocytes (AID 1919968; active = well fitted curve in the direction sought with a large enough effect in the repeat runs; an effect the other way counts as inactive or inconclusive; also: nearly all actives have a fitted effect of over 55% in size)
Method in brief: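 CellTiter-Fluor fluorescence, read 1 h after reagent, gave viability in the same wells as the ARE-luciferase assay. KeratinoSens cells (1,500/well) had 23 h compound exposure at 37 C/5% CO2 following 5 h plating.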

[2] = Nuclear factor erythroid 2-related factor 2/antioxidant responsive element (Nrf2/ARE) small molecule agonists: luciferase reporter gene qHTS assay in human keratinocytes (AID 1919969); also: nearly all actives have a fitted effect of over 35% in size; also: potency is read from the fitted curve at half-maximal effect
[3] = target: Gonadotropin-releasing hormone receptor (Homo sapiens) (UniProt P30968); assay: Human gonadotropin-releasing hormone receptor (GnRHR) small molecule agonists, calcium flux assay in GnRHR-HEK293 cells (AID 1920063); also: nearly all actives have a fitted effect of over 35% in size
Method in brief: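 Agonist mode: compounds at 15 concentrations, in triplicate, went onto calcium dye-loaded GnRHR-HEK293 cells. Intracellular calcium was then followed as 480/540 nm fluorescence at 1 s intervals over 3 min.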

[4] = target: KiSS-1 receptor (Homo sapiens) (UniProt Q969F8); assay: Human kisspeptin (KISS1R) small molecule agonists, calcium flux assay in KISS1R-HEK293 cells (AID 1920064; active = well fitted curve in the direction sought with a large enough effect in the repeat runs; an effect the other way counts as inactive or inconclusive)
Method in brief: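 Agonist mode: intracellular calcium rise tracked at 1 s intervals over 3 min (480/540 nm) immediately after compound addition to dye-loaded KISS1R-HEK293 stable cells. Each compound tested at 15 concentrations in triplicate.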

[5] = G protein-coupled receptor (GPCR) small molecule agonists, calcium flux assay: HEK293 wild type cell line counter screen (AID 1920065)
Method in brief: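 Calcium flux counter screen: compound added in agonist mode at 15 concentrations in triplicate to dye-loaded parental HEK293 cells. Fluorescence (480/540) read kinetically for 3 min; ATP served as positive control.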

[6] = p53 small molecule agonists, cell-based qHTS assay with human liver microsomes (AID 1963577);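 also: p53 response element beta-lactamase reporter cells with liver microsomes plus NADPH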
Method in brief: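 With metabolic activation: human liver microsomes (0.5 mg/mL final) plus NADPH (0.5 mg/mL final) added alongside compounds to p53RE-bla cells; 16 h 37 C exposure; beta-lactamase read by LiveBLAzer fluorescence.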

[7] = p53 small molecule agonists, cell-based qHTS assay with rat liver microsomes (AID 1963578)
Method in brief: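 Metabolic activation by rat liver microsomes and NADPH, each 0.5 mg/mL final, added right after compounds to p53RE-bla reporter cells (4,000/well, plated 5 h earlier). 16 h at 37 C, then LiveBLAzer substrate for 2 h at room temperature in the dark; fluorescence read-out.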

[8] = p53 small molecule agonists, cell-based qHTS assay with rat liver microsomes: qHTS cell viability counter screen (AID 1963580); also: nearly all actives have a fitted effect of over 45% in size; also: potency is read from the fitted curve at half-maximal effect
Method in brief: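 Cytotoxicity counter screen: intracellular ATP measured by CellTiter-Glo luminescence in the same wells as the beta-lactamase reporter read, on HCT-116 p53RE-bla cells exposed 16 h at 37 C to compounds with rat liver microsomes and NADPH, each 0.5 mg/mL final.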

[9] = p53 small molecule agonists, cell-based qHTS assay: qHTS cell viability counter screen (AID 1963581); also: nearly all actives have a fitted effect of over 45% in size
Method in brief: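 Counter screen read by CellTiter-Glo luminescence (ATP content, 30 min at room temperature), run in the same wells as the beta-lactamase reporter read. HCT-116 p53RE-bla cells saw compounds for 16 h at 37 C.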

[10] = target: 5-hydroxytryptamine receptor 2A (Homo sapiens) (UniProt P28223); assay: 5-hydroxytryptamine receptor 2A (HTR2A) small molecule antagonists, cell-based qHTS assay (AID 1963586); also: nearly all actives have a fitted effect of over 45% in size
Method in brief: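 CHO cells stably expressing human HTR2A were plated for 18 h at 37 C, then loaded with calcium dye for 1 h. Compounds were preincubated 5 min at room temperature before DOI (4 nM solution) was added. Kinetic fluorescence was read for 3 min.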

[11] = target: 5-hydroxytryptamine receptor 2A (Homo sapiens) (UniProt P28223); assay: 5-hydroxytryptamine receptor 2A (HTR2A) small molecule agonists, cell-based qHTS assay (AID 1963587); also: nearly all actives have a fitted effect of over 30% in size
Method in brief: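 CHO cells stably expressing human HTR2A, plated 18 h, loaded with calcium dye 1 h at 37 C. Agonist mode: compounds added and intracellular calcium fluorescence recorded kinetically for 2 min at 1 sec intervals.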

[12] = target: Muscarinic acetylcholine receptor M1 (Homo sapiens) (UniProt P11229); assay: Cholinergic receptor muscarinic 1 (CHRM1) small molecule antagonists, cell-based qHTS assay (AID 1963588); also: nearly all actives have a fitted effect of over 40% in size
Method in brief: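 Compounds were tested at 15 concentrations in three independent runs. Dye-loaded CHRM1-CHO cells were exposed 5 min at room temperature before stimulation by acetylcholine added at 50nM. Intracellular calcium was read kinetically on FDSS for 3 min.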

[13] = target: Muscarinic acetylcholine receptor M1 (Homo sapiens) (UniProt P11229); assay: Cholinergic receptor muscarinic 1 (CHRM1) small molecule agonists, cell-based qHTS assay (AID 1963589); also: nearly all actives have a fitted effect of over 35% in size
Method in brief: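 Agonist-mode calcium-flux screen: compounds at 15 concentrations, three independent runs, were pin-transferred onto dye-loaded human CHRM1-CHO cells. Fluorescence was then recorded kinetically every second over minutes.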

[14] = cAMP Responsive Elements (CRE) small molecule agonists, cell-based qHTS assay (AID 1963590)
Method in brief: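 Agonist mode: compound added to CRE-bla HEK 293T cells (2,000/well, 18 h after plating) for 3 h at 37 C/5% CO2. Reporter activity detected via FRET beta-lactamase substrate, 2 h room-temperature loading.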

[15] = cAMP Responsive Elements (CRE) small molecule antagonists, cell-based qHTS assay (AID 1963591; active = well fitted inhibition curve with a large enough effect in the signal ratio in the repeat runs, not every such curve was filed as active; the % refers to the signal ratio)
Method in brief: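 Antagonist mode: compounds are added alongside the adenylyl cyclase activator NKH477 (0.25 uM final) to CRE-bla HEK293T cells for 3 h. LiveBLAzer FRET substrate, 2 h at room temperature, reports bla expression.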

[16] = target: Beta-2 adrenergic receptor (Homo sapiens) (UniProt P07550); assay: Adrenergic beta2 receptor (ADRB2) small molecule antagonists, cell-based qHTS assay (AID 1963592); also: series mostly up to about 92 µM; nearly all actives have a fitted effect of over 50% in size
Method in brief: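 Assay format: CHO-ADRB2 cells, 18-20hr seeding at 37C/5% CO2, then compound plus 1nM isoproterenol agonist mix for 0.5hr RT. Homogeneous time-resolved fluorescence cAMP detection after 1hr, expressed as 665/615 nm ratio.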

[17] = target: D(2) dopamine receptor (Homo sapiens) (UniProt P14416); assay: Dopamine D2 receptor (DRD2) small molecule agonists, cell-based qHTS assay (AID 1963594); also: nearly all actives have a fitted effect of over 35% in size
Method in brief: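 HEK293 cells stably expressing human DRD2, pre-treated with PDE inhibitor Ro20-1724 (0.1 mM final) and compound 10 min at room temperature, then stimulated with NKH477 (200nM […]) for 30 min. cAMP read by HTRF (665/620 nm).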

[18] = target: D(2) dopamine receptor (Homo sapiens) (UniProt P14416); assay: Dopamine D2 receptor (DRD2) small molecule antagonists, cell-based qHTS assay (AID 1963595; active = well fitted inhibition curve with a large enough effect in the signal ratio in the repeat runs, with a control signal flat; the % refers to the signal ratio)
Method in brief: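 DRD2-HEK293; 0.1 mM Ro20-1724; cpd 10 min RT; NKH477 200 nM + quinpirole 12 nM, 30 min RT; HTRF cAMP (cAMP-d2/anti-cAMP cryptate), 665/620 nm ratio after 1 h.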

[19] = p53 small molecule agonists, cell-based qHTS assay (AID 1963582; active = well fitted activation curve with a large enough effect in the signal ratio in the repeat runs, not every such curve was filed as active; the % refers to the signal ratio)
Method in brief: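 Read-out is beta-lactamase FRET fluorescence after 2 h at room temperature with LiveBLAzer B/G substrate. p53 response element-bla cells were treated 16 h at 37 C with compounds in DMSO, added 5 h after seeding.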

[20] = p53 small molecule agonists, cell-based qHTS assay with human liver microsomes: qHTS cell viability counter screen (AID 1963579); also: nearly all actives have a fitted effect of over 45% in size
Method in brief: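 Metabolic activation used human liver microsomes and NADPH, both 0.5 mg/mL final, over 16 hours at 37 C on p53RE-bla cells (4,000/well). Cytotoxicity measured by CellTiter-Glo luminescence, 30 min at room temperature.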

Sequence of Muscarinic acetylcholine receptor M1 (Homo sapiens) (P11229 whole entry, looked up): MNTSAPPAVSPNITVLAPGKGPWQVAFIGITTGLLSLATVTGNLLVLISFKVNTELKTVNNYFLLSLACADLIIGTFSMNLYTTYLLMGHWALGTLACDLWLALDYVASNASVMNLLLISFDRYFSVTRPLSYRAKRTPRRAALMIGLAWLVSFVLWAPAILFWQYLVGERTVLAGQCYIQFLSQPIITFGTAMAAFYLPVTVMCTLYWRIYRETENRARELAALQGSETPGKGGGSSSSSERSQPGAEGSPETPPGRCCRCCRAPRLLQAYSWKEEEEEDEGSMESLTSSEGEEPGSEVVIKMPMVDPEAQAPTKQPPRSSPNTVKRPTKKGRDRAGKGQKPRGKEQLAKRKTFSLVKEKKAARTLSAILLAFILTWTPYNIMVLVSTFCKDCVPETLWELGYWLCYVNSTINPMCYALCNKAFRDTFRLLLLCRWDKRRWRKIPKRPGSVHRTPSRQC
Sequence of 5-hydroxytryptamine receptor 2A (Homo sapiens) (P28223 whole entry, looked up): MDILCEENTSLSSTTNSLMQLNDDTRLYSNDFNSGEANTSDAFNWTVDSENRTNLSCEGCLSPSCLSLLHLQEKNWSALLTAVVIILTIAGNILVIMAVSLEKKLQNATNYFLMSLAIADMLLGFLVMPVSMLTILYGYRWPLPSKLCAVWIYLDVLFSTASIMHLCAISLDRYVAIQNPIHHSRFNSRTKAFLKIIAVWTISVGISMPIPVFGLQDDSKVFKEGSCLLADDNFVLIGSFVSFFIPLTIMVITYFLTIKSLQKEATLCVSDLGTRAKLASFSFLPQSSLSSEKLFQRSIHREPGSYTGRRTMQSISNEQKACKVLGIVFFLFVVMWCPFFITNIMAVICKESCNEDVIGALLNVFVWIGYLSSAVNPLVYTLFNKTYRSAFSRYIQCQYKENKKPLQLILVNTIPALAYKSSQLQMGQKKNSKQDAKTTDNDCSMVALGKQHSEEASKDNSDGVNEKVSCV
Sequence of Beta-2 adrenergic receptor (Homo sapiens) (P07550 whole entry, looked up): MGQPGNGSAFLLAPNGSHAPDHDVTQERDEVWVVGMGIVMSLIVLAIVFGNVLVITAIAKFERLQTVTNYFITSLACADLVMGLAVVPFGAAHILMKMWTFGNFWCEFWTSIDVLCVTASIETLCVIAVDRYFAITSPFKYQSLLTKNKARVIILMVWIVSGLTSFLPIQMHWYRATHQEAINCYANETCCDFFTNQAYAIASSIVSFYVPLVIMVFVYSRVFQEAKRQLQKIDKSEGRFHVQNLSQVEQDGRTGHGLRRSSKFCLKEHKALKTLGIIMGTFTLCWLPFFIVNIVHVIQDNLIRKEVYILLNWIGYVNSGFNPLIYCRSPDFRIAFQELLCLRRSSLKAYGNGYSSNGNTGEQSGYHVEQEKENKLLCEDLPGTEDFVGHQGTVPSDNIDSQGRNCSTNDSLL
Sequence of Gonadotropin-releasing hormone receptor (Homo sapiens) (P30968 whole entry, looked up): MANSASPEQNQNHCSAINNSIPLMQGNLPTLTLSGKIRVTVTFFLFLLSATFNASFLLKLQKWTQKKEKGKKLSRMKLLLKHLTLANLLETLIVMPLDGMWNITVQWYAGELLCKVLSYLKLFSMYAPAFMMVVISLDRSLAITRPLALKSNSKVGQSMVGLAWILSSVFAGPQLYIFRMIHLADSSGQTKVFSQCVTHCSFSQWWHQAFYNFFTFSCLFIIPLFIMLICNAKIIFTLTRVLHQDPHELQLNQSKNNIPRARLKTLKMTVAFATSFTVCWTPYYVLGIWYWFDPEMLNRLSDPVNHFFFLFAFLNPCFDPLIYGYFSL
Sequence of KiSS-1 receptor (Homo sapiens) (Q969F8 whole entry, looked up): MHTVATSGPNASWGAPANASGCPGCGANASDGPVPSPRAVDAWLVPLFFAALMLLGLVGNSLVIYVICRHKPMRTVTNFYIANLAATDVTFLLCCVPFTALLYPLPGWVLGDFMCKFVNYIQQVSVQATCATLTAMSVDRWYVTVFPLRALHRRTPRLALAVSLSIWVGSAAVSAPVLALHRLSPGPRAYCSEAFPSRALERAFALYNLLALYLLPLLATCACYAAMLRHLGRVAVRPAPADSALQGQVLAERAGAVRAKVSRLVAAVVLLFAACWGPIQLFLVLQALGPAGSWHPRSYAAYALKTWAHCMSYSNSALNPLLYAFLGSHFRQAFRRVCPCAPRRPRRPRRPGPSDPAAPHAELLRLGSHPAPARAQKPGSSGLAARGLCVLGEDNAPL
Sequence of D(2) dopamine receptor (Homo sapiens) (P14416 whole entry, looked up): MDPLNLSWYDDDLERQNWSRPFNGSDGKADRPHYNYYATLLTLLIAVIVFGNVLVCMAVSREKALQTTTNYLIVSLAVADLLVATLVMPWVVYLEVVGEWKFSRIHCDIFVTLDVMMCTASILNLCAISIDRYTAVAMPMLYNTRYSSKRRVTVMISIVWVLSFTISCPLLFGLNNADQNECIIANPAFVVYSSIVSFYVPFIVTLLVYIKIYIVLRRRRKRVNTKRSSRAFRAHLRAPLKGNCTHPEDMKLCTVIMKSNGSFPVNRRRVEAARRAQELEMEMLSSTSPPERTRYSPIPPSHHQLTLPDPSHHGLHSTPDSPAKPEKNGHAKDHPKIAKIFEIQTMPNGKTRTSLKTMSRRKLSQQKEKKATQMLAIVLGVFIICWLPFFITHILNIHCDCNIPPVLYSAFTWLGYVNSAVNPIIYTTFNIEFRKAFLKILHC

| Compound | Potency [1] | Potency [2] | Potency [3] | Potency [4] | Potency [5] | Potency [6] | Potency [7] | Potency [8] | Potency [9] | Potency [10] | Potency [11] | Potency [12] | Potency [13] | Potency [14] | Potency [15] | Potency [16] | Potency [17] | Potency [18] | Potency [19] | Potency [20] |
| --- | --- | --- | --- | --- | --- | --- | --- | --- | --- | --- | --- | --- | --- | --- | --- | --- | --- | --- | --- | --- |
| Cc1c(C(N)=O)cc([N+](=O)[O-])cc1[N+](=O)[O-] | inactive | inactive | inactive | inactive | inactive | inactive | inactive | inactive | inactive | inactive | inactive | inactive | inactive | inactive | inactive | inactive | inactive | inactive |  |  |
| OCCOCCOCCOCCO | inactive | inactive | inactive | inactive | inactive | inactive | inactive | inactive | inactive | inactive |  |  | inactive | inactive | inactive | inactive | inactive | inactive | inactive |  |
| CN(C)Cc1cc(CN(C)C)c(O)c(CN(C)C)c1 | inactive | inactive | inactive | inactive | inactive | inactive | inactive |  | inactive |  | inactive | inactive | inactive | inactive |  | inactive | inactive | inactive | inactive | inactive |
| OC[C@@H](O)[C@@H](O)[C@H](O)[C@H](O)CO | inactive | inactive | inactive | inactive | inactive | inactive | inactive |  | inactive |  |  |  |  | inactive | inactive | inactive | inactive | inactive | inactive | inactive |
| CC(=O)OC(C)C | inactive | inactive | inactive | inactive | inactive | inactive | inactive | inactive | inactive | inactive | inactive | inactive | inactive |  | inactive | inactive | inactive |  | inactive |  |
| CCOC(=O)/C=C\C(=O)OCC | inactive | inactive | inactive | inactive | inactive | inactive | inactive |  | inactive |  | inactive | inactive | inactive | inactive | inactive | inactive | inactive | inactive | inactive | inactive |
| C[C@]12CC[C@@H]3c4ccc(O)cc4CC[C@H]3[C@@H]1CC[C@@H]2O | inactive | inactive | inactive | inactive | inactive | inactive | inactive |  |  |  |  |  |  |  | inactive | inactive | inactive | inactive | inactive | inactive |
| COCCc1ccc(OCC(O)CNC(C)C)cc1 (centres undefined) | inactive | inactive | inactive | inactive | inactive | inactive | inactive |  |  |  |  |  |  | inactive | inactive |  |  | inactive |  | inactive |
| O=C(O)c1ccccc1C(=O)O | inactive | inactive | inactive | inactive | inactive | inactive | inactive | inactive | inactive | inactive | inactive | inactive | inactive | inactive | inactive | inactive | inactive | inactive | inactive |  |
| CCc1ccc(CCOc2ccc(CC3SC(=O)NC3=O)cc2)nc1 (centres undefined) | inactive | 27.3 µM (active) and inactive | inactive | inactive | inactive | inactive | inactive |  |  |  |  |  |  |  |  | inactive | inactive | inactive | inactive | inactive |
| CC1CCC2CC1C2(C)C (centres undefined) | inactive | inactive | inactive | inactive | inactive | inactive | inactive | inactive | inactive | inactive | inactive | inactive | inactive |  | inactive | inactive | inactive | inactive | inactive |  |
| Cn1c([N+](=O)[O-])cnc1COC(N)=O | inactive | inactive | inactive | inactive | inactive | inactive | inactive | inactive | inactive | inactive | inactive | inactive | inactive | inactive | inactive | inactive | inactive | inactive | inactive |  |
| O=S(=O)(O)c1ccc2nc(-c3ccccc3)[nH]c2c1 | inactive | inactive | inactive | inactive | inactive | inactive | inactive | 15.5 µM (active) |  | inactive | inactive | inactive | inactive | inactive | inactive |  | inactive |  | inactive |  |
| C=Cc1cccc(C)c1 | inactive | inactive | inactive | inactive | inactive | inactive | inactive | inactive | inactive | inactive | inactive | inactive | inactive | inactive | inactive | inactive | inactive | inactive | inactive |  |
| NCCN1CCNCC1 | inactive | inactive | inactive | inactive | inactive | inactive |  | inactive | inactive | inactive | inactive | inactive | inactive | inactive | inactive | inactive | inactive | inactive | inactive | inactive |
| O=C1CCCCCCCCCCC1 | inactive | inactive | inactive | inactive | inactive | inactive |  | inactive | inactive | inactive | inactive | inactive | inactive | inactive | inactive | inactive | inactive |  | inactive | inactive |
| Cc1[nH]c(=O)c(C#N)cc1-c1ccncc1 | inactive | inactive | inactive | inactive | inactive | inactive | inactive | inactive | inactive |  |  |  |  | inactive | inactive | inactive |  |  | inactive |  |
